Screens: PubChem, several laboratories
A selection: hits, their analogues and other compounds. The true share with any hit is near 0.97%.
MazEF act: activators of E. coli MazEF toxin-antitoxin RNase; P0AE70; FAM/BHQ RNA-DNA oligo cleavage fluorescence, 5 h; activation, % at 20 µM; actives 0.32% (n = 350,000); in the data active = activation above about 50%
Target sequence (P0AE70 whole entry, looked up): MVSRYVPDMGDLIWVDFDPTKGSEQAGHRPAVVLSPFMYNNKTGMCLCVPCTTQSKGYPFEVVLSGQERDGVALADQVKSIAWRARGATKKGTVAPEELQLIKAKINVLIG
TcdB inh: blocks C. difficile toxin B glycohydrolase activity; P18177; TcdB glycohydrolase enzymatic assay, plate reader; inhibition, % at 9.99 µM; actives 0.24% (n = 350,000); AID 652162; in the data active = inhibition above about 10%
Mtb betalactam: beta-lactam sensitization of Mtb H37Rv. M. tuberculosis H37Rv growth with meropenem, percent inhibition. inhibition, % at 25 µM. actives 0.27% (n = 330,000). AID 434955;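 also: growth measured after seven days incubation then overnight dye step; 0% = bacteria only wells and 100% = bacteria with antibiotic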
Mtb UGM inh: Mtb UDP-galactopyranose mutase inhibition; purified UGM, fluorescence polarization probe displacement; inhibition, % at 10 µM; actives 0.06% (n = 320,000); in the data active = inhibition above about 10%, passing the limit was not always enough; inconclusive = no clear call, values can overlap the other calls
Target sequence (P9WIQ1 whole entry, looked up): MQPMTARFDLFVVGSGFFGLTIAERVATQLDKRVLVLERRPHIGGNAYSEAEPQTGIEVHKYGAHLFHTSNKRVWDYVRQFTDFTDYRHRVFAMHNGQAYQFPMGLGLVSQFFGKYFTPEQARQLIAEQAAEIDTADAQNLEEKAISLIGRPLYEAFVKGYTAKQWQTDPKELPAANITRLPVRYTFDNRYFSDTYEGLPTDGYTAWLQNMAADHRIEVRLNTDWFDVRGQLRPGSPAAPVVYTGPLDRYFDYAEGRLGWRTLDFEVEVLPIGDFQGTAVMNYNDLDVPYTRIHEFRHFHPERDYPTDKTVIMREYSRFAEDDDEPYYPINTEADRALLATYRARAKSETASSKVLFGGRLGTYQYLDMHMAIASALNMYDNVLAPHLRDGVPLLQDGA
Rv3671c protease: Rv3671c (M. tuberculosis) protease inhibition; P9WHR9; inhibition, % at 5.96 µM; actives 0.048% (n = 320,000); AID 2606; in the data active = inhibition above about 38%;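 also: extracellular domain of Rv3671c used as enzyme; 0% = enzyme with DMSO and 100% = no enzyme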
RecA intein inh: Mtb RecA intein splicing inhibition; P9WHJ3; cell-free RecA intein splicing, fluorescence; inhibition, % (concentration not given with the values); actives 0.75% (n = 290,000); AID 2221; in the data active = inhibition above about 30%; inconclusive = no clear call, values can overlap the other calls;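 also: 0% = vehicle wells and 100% = reference inhibitor control wells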
GFP chromo cs: counter-screen GFP chromophore formation inhibition. shares compounds with RecA intein inh. cell-free GFP chromophore formation, fluorescence. EC50, µM. actives 83% (n = 2,100). AID 434968
Active calls of the source: *; ? = inconclusive; . = no result shown. Unless noted, no rule for the calls is given here.

SMILES	MazEF act	TcdB inh	Mtb betalactam	Mtb UGM inh	Rv3671c protease	RecA intein inh	others
CCC(=O)N(C)C[C@H]1Oc2ncc(C#C[C@@H](C)O)cc2C(=O)N([C@H](C)CO)C[C@H]1C	.	0	.	.	.	.
O=C(Nc1ccccc1)Nc1ccc(O)c2ccccc12	-17	.	7	3	-48	60*	GFP chromo cs=3*
O=C(O)CC1S/C(=N/N=C/c2ccc(-c3ccc(Cl)c([N+](=O)[O-])c3)o2)NC1=O (configuration not stated)	-5	0	1	5	9	5
O=C(Cc1cc(=O)[nH][nH]1)N/N=C/c1c(F)cccc1Cl	0	3	-4	-5	-42	95*	GFP chromo cs=7.9*
O=C(O)c1ccc(NC2=C(Cl)C(=O)c3ccccc3C2=O)cc1	-1	0	-2	3	-4	98*	GFP chromo cs=2.2*
COc1ccc(Nc2nc3cc(C)ccc3cc2C#N)cc1	32	1	7	2	4	-5
Cc1c(/C=N/Nc2nc3ccccc3[nH]2)c2ccccc2n1C	1	0	97	-2	31	39*	GFP chromo cs=12*
Cc1[nH]nc2c1C(CC(C)C)C(C#N)=C(N)O2 (configuration not stated)	7	0	-2	-1	-4	72*	GFP chromo cs=21*
CCOC(=O)CNc1nnc(SCC(=O)OCC)[nH]c1=O	2	.	-10	-1	-1	41*	GFP chromo cs=6.3*
COc1ccc(C(=O)CSc2nnc(NC(=O)C3CC(=O)N(c4ccccc4)C3)s2)cc1 (configuration not stated)	-4	-1	0	-1	-30	-1
O=C(Nc1cc(Cl)ccc1Cl)c1ccco1	2	0	-5	-2	7	-2
O=c1cc(C2CCNCC2)[nH][nH]1	3	.	-11	-1	-23	87*	GFP chromo cs=5.4*
C/C(CC(=O)Nc1ccccn1)=N\NC(=O)c1ccc2ccccc2c1	7	.	-5	0	-12	0
COc1cccc(S(=O)(=O)N[C@@H]2C=C[C@H](CC(=O)NCc3ccc(Cl)cc3)O[C@@H]2CO)c1	.	0	.	.	.	.
Cc1nn(-c2ccccc2)c2c1C(c1ccc(F)cc1F)C(C#N)=C(N)O2 (configuration not stated)	1	.	9	-3	-11	50*	GFP chromo cs=3.9*
Cc1cccc(Cn2nnc3c2C(=O)c2ccccc2C3=O)c1	-1	.	50	4	-1	37*	GFP chromo cs=9.9*
CCN1Cc2c(/C=C/c3ccccc3)nc3ccc(OC)cc3c2N(c2cccc(Cl)c2)C1	-16	0	90	4	-44	34*	GFP chromo cs=23*
Cc1cc2c(c(=O)n1Cc1cccnc1)C(c1ccccc1)C(C#N)=C(N)O2 (configuration not stated)	10	.	-13	1	-1	-1
CCC(=O)N1CC2(CN(C(=O)CN3CCOCC3)C2)c2c([nH]c3cc(OC)ccc23)[C@@H]1CO	.	0	.	.	.	.
O=C(COc1cc2oc(=O)c3c(c2cc1Cl)CCC3)Nc1cccnc1	16	4	-4	-1	-13	-2
Cc1cccc(-n2c(O)c(C=NC3CCS(=O)(=O)C3)c3ccccc3c2=O)c1 (configuration not stated)	3	.	5	0	16	-1
Cn1c(CNc2ccc(O)cc2)nc2ccccc21	105*	6	2	4	2	-5
Cc1nn(Cc2ccccc2)c2c1C(c1ccco1)C(C#N)=C(N)O2 (configuration not stated)	7	.	-7	-2	-5	55*	GFP chromo cs=23*
OCC[C@@H]1C[C@@H](O)[C@H](O)[C@@]2(Cc3ccccc3CO2)O1	0	0	-3	0	-4	-3
C[C@H](NC(=O)C[C@H]1CC[C@@H]2[C@H](COC[C@H](O)CN2Cc2ccc(C(F)(F)F)cc2)O1)c1ccccc1	.	-1	.	.	.	.
SMILES	MazEF act	TcdB inh	Mtb betalactam	Mtb UGM inh	Rv3671c protease	RecA intein inh	others
CC(=O)N1CC2(c3ccccc3)CN(C(C)=O)CC(c3ccccc3)(C1)C2=O	-13	0	-4	1	12	62*	GFP chromo cs=>38
O=C(NCc1ccc(F)cc1)[C@H]1C[C@H]2C(=O)N[C@@H](Cc3ccccc3)C(=O)N2[C@H]1c1ccc(O)cc1	.	-1	.	.	.	.
COc1ccc(CC2=CC(=O)c3ccccc3C2=O)cc1	4	1	100	-1	-34	77*	GFP chromo cs=8.5*
CC(C)(C)OC(=O)NCCc1nnc(S(=O)(=O)Cc2ccc(Cl)cc2Cl)o1	-2	.	4	1	-1	85*	GFP chromo cs=>38
N#Cc1c(-c2ccccc2)nc(SCC(=O)N2c3ccccc3Sc3ccccc32)[nH]c1=O	-3	0	-6	0	-23	44*	GFP chromo cs=10*
CCOc1ccccc1C1C(C#N)=C(N)Oc2n[nH]c(CC)c21 (configuration not stated)	15	1	5	3	2	32*	GFP chromo cs=33*
CO[C@@H]1CN(C)C(=O)c2cc(NC(=O)C3CCCCC3)ccc2OC[C@H](C)NC[C@@H]1C	.	0	.	.	.	.
COc1ccc(-c2oc(NC(=O)CCl)c(C#N)c2-c2ccc(OC)cc2)cc1	4	.	98	-1	29	90*	GFP chromo cs=1.4*
COc1ccc(C(C(=O)NC2CCCCC2)N(C(=O)CCl)c2cccc(Cl)c2)cc1 (configuration not stated)	-13	1	1	0	-11	59*	GFP chromo cs=?
O=C(O)c1ccc(S(=O)(=O)/N=C2\C=C(Nc3ccccc3F)C(=O)c3ccccc32)cc1	5	1	96	0	-209	94*	GFP chromo cs=0.17*
CNc1cc(Cl)c2nonc2c1[N+](=O)[O-]	-7	0	.	.	.	86*	GFP chromo cs=7.7*
COc1ccc(Nc2ccc(OC)cc2)cc1	6	4	9	0	-5	51*	GFP chromo cs=>38
CC1=NN(c2ccccc2)C(=O)/C1=C/c1ccc(Cl)cc1	6	-4	6	-2	.	85*	GFP chromo cs=3.2*
O=C1C(Cl)=C(NCCc2ccccc2)C(=O)c2ccccc21	-2	1	.	.	.	.
Oc1ccc(N=Cc2ccc(-c3cccs3)s2)cc1	12	.	8	-1	-10	45*	GFP chromo cs=>38
Cc1nn(Cc2ccccc2)c2c1C(c1ccncc1)C(C#N)=C(N)O2 (configuration not stated)	-1	.	-1	5	-6	67*	GFP chromo cs=18*
Cc1[nH]nc2c1C1(CCOCC1)C(C#N)=C(N)O2	0	-4	-8	1	2	78*	GFP chromo cs=13*
CCS(=O)(=O)Nc1ccc2c(c1)C(=O)N(C)C[C@@H](OC)[C@@H](C)CN(C(=O)C1CCC1)[C@H](C)CO2	.	-1	.	.	.	.
Cc1[nH][nH]c(=O)c1C(c1c(C)[nH][nH]c1=O)c1cn(Cc2ccc(F)cc2)c2ccccc12	-4	.	11	1	-117	.
COc1ccc(C(=O)N/N=C/c2c[nH]c3ccccc23)cc1	7	-1	0	3	-7	-1
Cc1ccc(Sc2oc(/C=N/n3cnnc3)cc2Br)cc1	3	2	8	-1	0	62*	GFP chromo cs=35*
O=C(NC1CCCCC1)C(c1cccnc1)N(C(=O)CCl)c1ccccc1Cl (configuration not stated)	2	0	8	1	0	10
COc1ccc(C#Cc2ccc3c(c2)O[C@@H](CN(C)C(=O)c2ccccn2)[C@H](C)CN([C@H](C)CO)S3(=O)=O)cc1	.	0	.	.	.	.
Cc1c([N+](=O)[O-])cnc(Sc2ccccc2)c1[N+](=O)[O-]	6	-1	98	0	10	85*	GFP chromo cs=0.18*
CCOC(=O)C1=C(C)n2c(s/c(=C/c3cccc([N+](=O)[O-])c3)c2=O)=NC1c1ccc(O)c(OC)c1 (configuration not stated)	7	-2	.	3	8	35*	GFP chromo cs=36*
CCOC(=O)c1nnc(-c2ccccc2)nc1Sc1c(Cl)cccc1Cl	0	.	5	-3	3	54*	GFP chromo cs=38*
